For experiment [1], the target named is Myc proto-oncogene protein (Homo sapiens) (UniProt P01106). Briefly: ATG_Myc_CIS: Attagene CIS-FACTORIAL HepG2 Assay for human Myelocytomatosis (Myc) Proto-Oncogene Transcription Factor (AID 2282990). The following applies: HepG2, Attagene cis-reporter transcription factor activity; actives raise or lower the signal. The gist of the method: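 HepG2 cells transiently transfected with multiple cis-promoter-driven reporter transcription units, so endogenous TF activity is read. After 24 h compound exposure, reporter mRNA was quantified by RT-PCR, 6-FAM labelling, HpaI digestion and capillary electrophoresis; bidirectional fit versus DMSO.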

A short description of experiment [2]: ATG_NF_kB_CIS: Attagene CIS-FACTORIAL HepG2 Assay for human Nuclear Factor Kappa B (NF-kB) (AID 2282991). The following applies: HepG2 Attagene cis-factorial NF-kB reporter mRNA; actives raise or lower the signal. The gist of the method:
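Read-out: reporter transcript levels quantified by RT-PCR plus capillary electrophoresis of 6-FAM-labelled, HpaI-cut fragments. Transfected HepG2 cells, 24 h compound exposure, endogenous NF-kB-driven cis element; gain or loss scored versus DMSO.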

A short description of experiment [3]: ATG_NRF2_ARE_CIS: Attagene CIS-FACTORIAL HepG2 Assay for human Nuclear Factor Erythroid 2 Related Factor 2 (NFR2) response to Antioxidant Response Elements (ARE) (AID 2282992). The following applies: HepG2 Attagene ARE/NRF2 reporter, transcription factor activity; actives raise or lower the signal. The gist of the method:
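Using transiently transfected HepG2 cells exposed for 24 h, reporter mRNA levels were determined by RT-PCR with fluorescent primer extension and capillary electrophoresis, analysed for gain or loss of signal against DMSO.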

Experiment [4] is described as follows: BSK_3C_TissueFactor: BioMAP Diversity Plus: 3C Assay for Tissue Factor Biomarker Activity (AID 2282997). The conditions noted are these: BioMAP 3C HUVEC, tissue factor biomarker readout; actives raise or lower the signal. In short, it runs like this: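 Tissue factor on primary human umbilical vein endothelium was read by ELISA 24 h after dosing, gain or loss relative to DMSO. Cytotoxicity ran alongside via SRB (0.1%, TCA-fixed, 560 nm).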

The nature of experiment [5]: BSK_3C_uPAR: BioMAP Diversity Plus: 3C Assay for Urokinase-type plasminogen activator receptor (uPAR) Biomarker Activity (AID 2282998). The following applies: BioMAP 3C HUVEC, uPAR biomarker ELISA; actives raise or lower the signal. In short, it runs like this: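 Dose primary human umbilical vein endothelial cells, incubate 24 h, measure cell-surface uPAR by ELISA, then fit the signal in both directions against the DMSO negative control.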
Background: In an ELISA, binding on a coated surface is turned into a signal by an enzyme label.

Experiment [6] can be described thus: BSK_3C_VCAM1: BioMAP Diversity Plus: 3C Assay for Vascular cell adhesion molecule 1 (VCAM1) Biomarker Activity (AID 2282999). The conditions noted are these: BioMAP 3C HUVEC, VCAM1 ELISA, cytokine-stimulated; actives raise or lower the signal. In short, it runs like this:
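Vascular primary endothelium (human umbilical vein) was exposed to chemicals and assayed 24 h later. VCAM-1 levels came from ELISA, with DMSO serving as baseline for bidirectional fitting.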

Experiment [7] in a line: BSK_4H_Eotaxin3: BioMAP Diversity Plus: 4H Assay for Eotaxin 3 Biomarker Activity (AID 2283000).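 Note: CCL26 protein level quantified by ELISA in parallel with SRB cytotoxicity check.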 The following applies: primary human endothelial cells (HUVEC); actives raise or lower the signal. The gist of the method: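 Human umbilical vein endothelial cells (BSK_4H system) dosed with test chemical; Eotaxin-3 (CCL26) measured by ELISA 24 h after dosing. Bidirectional curve fitting relative to DMSO negative control as baseline.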

The target of experiment [8] is human Peroxisome Proliferator-activated Receptor delta (PPARd), PPARD (gene 5467) (UniProt Q03181). The experiment can be described thus: ATG_PPARd_TRANS: Attagene TRANS-FACTORIAL HepG2 Assay for human Peroxisome Proliferator-activated Receptor delta (PPARd) (AID 2283002; active = hit-call score of the fitted dose curve at least 0.9, where 1 is the maximum). The gist of the method:
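HepG2 cells transiently transfected with multiplexed GAL4-UAS reporter units and exogenous chimeric NR-Gal4 proteins; 24 h compound exposure. Reporter mRNA measured by RT-PCR, 6-FAM labelling, HpaI digestion and capillary electrophoresis; gain of signal versus DMSO.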

Read-out in experiment [9]: Intercellular Adhesion Molecule 1 (ICAM1), ICAM1 (gene 3383)
Briefly: BSK_3C_ICAM1: BioMAP Diversity Plus: 3C Assay for Intercellular Adhesion Molecule 1 (ICAM1) Biomarker Activity (AID 2283003). The conditions noted are these: primary human endothelial cells (HUVEC); actives raise or lower the signal. The gist of the method:
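Using DMSO as baseline, bidirectional curve fitting was applied to ICAM-1 ELISA signals from HUVEC in the 3C system, measured 24 h after compound addition.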

Experiment [10] can be described thus: BSK_3C_Proliferation: Cell Proliferation Assessment in the BioMAP Diversity Plus: 3C Assay (AID 2283006). The following applies: primary human endothelial cells (HUVEC). In short, it runs like this:
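Measured here: sulforhodamine B (0.1%) staining of TCA-fixed sub-confluent umbilical vein endothelial cultures 48 h post-dosing, absorbance 560 nm. DMSO served as negative control and baseline; both signal gain and loss were modelled.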

The target in experiment [11] is Nuclear receptor subfamily 1 group I member 2 (Homo sapiens) (UniProt O75469). Briefly: ATG_PXR_TRANS: Attagene TRANS-FACTORIAL HepG2 Assay for human Pregnane X Receptor (PXR) (AID 2283008; active = hit-call score of the fitted dose curve at least 0.9, where 1 is the maximum). The gist of the method:
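Multiplexed TRANS reporter panel in HepG2; this component tracks PXR-Gal4-driven reporter mRNA after 24 h dosing, measured by RT-PCR with capillary electrophoresis fluorescence, fitted against DMSO.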

For experiment [12], the target named is human RAR-related Orphan Receptor beta (RORb), RORB (gene 6096) (UniProt Q92753). Briefly: ATG_RORb_TRANS: Attagene TRANS-FACTORIAL HepG2 Assay for human RAR-related Orphan Receptor beta (RORb) (AID 2283010; active = hit-call score of the fitted dose curve at least 0.9, where 1 is the maximum). In short, it runs like this: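 Multiplexed transcription-factor reporter assay: HepG2 cells transiently carrying NR-Gal4/GAL4-UAS constructs, 24 h treatment, mRNA quantified by RT-PCR plus capillary electrophoresis fluorescence; activity scored as induction over DMSO.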

Experiment [13] is described as follows: ATG_Oct_MLP_CIS: Attagene CIS-FACTORIAL HepG2 Assay for human Octamer-Binding Transcription Factor (Oct) (AID 2282993). The conditions noted are these: HepG2 Attagene cis-factorial Oct reporter, mRNA; actives raise or lower the signal. In short, it runs like this:
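Multiplexed cis-reporter assay in human liver HepG2 cells, 24 h incubation. Reporter RNA amplified and labelled, then resolved by capillary electrophoresis; DMSO serves as negative control and baseline.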

For experiment [14], the target named is human Peroxisome Proliferator-activated Receptor alpha (PPARa), PPARA (gene 5465) (UniProt Q07869). Briefly: ATG_PPARa_TRANS: Attagene TRANS-FACTORIAL HepG2 Assay for human Peroxisome Proliferator-activated Receptor alpha (PPARa) (AID 2283001; active = hit-call score of the fitted dose curve at least 0.9, where 1 is the maximum;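 for AC50: potency for gain of reporter signal over DMSO so agonist or activator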). In short, it runs like this:
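Exposure: 24 h, transiently transfected HepG2 cells. Endpoint: GAL4-UAS reporter mRNA, RT-PCR with capillary electrophoresis fluorescence. Baseline: DMSO; increases fitted.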

Experiment [15] addresses Retinoic acid receptor alpha (Homo sapiens) (UniProt P10276). The experiment can be described thus: ATG_RARa_TRANS: Attagene TRANS-FACTORIAL HepG2 Assay for human Retinoic Acid Receptor alpha (RARa) (AID 2283005; active = hit-call score of the fitted dose curve at least 0.9, where 1 is the maximum). The gist of the method: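 HepG2 cells transiently transfected with multiple reporter units expressing chimeric RARα-GAL4 fusion, with GAL4-UAS-driven reporters. After 24 h compound exposure, reporter mRNA induction quantified by RT-PCR and capillary electrophoresis with fluorescent labeling; gain-of-signal fitted relative to DMSO control.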

For experiment [16], the target named is Peroxisome proliferator-activated receptor gamma (Homo sapiens) (UniProt P37231). The experiment can be described thus: ATG_PPARg_TRANS: Attagene TRANS-FACTORIAL HepG2 Assay for human Peroxisome Proliferator-activated Receptor-gamma (PPARg) (AID 2283007; active = hit-call score of the fitted dose curve at least 0.9, where 1 is the maximum). In short, it runs like this: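 Read-out: reporter mRNA induction, detected by fluorescence after RT-PCR and capillary electrophoresis. Transiently transfected human HepG2 liver cells carrying a chimeric NR-Gal4 construct were dosed for 24 h; activity was fitted upward relative to DMSO.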

Experiment [17] concerns the target human Retinoic Acid Receptor gamma (RARg), RARG (gene 5916) (UniProt P13631). The experiment can be described thus: ATG_RARg_TRANS: Attagene TRANS-FACTORIAL HepG2 Assay for human Retinoic Acid Receptor gamma (RARg) (AID 2283009; active = hit-call score of the fitted dose curve at least 0.9, where 1 is the maximum). In short, it runs like this:
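Gain-of-signal relative to DMSO is reported from fluorescent capillary electrophoresis of RT-PCR reporter products. These came from HepG2 cells expressing transfected RARg-GAL4 chimeras with UAS reporters, harvested 24 h after dosing.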

Experiment [18] has as its target Cellular tumor antigen p53 (Homo sapiens) (UniProt P04637). The experiment can be described thus: ATG_p53_CIS: Attagene CIS-FACTORIAL HepG2 Assay for human p53 Transcription Factor (AID 2282994). The following applies: HepG2 p53 cis-element reporter, Attagene mRNA; actives raise or lower the signal. In short, it runs like this: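 In HepG2 cells, reporter transcription units under cis-regulatory promoters were transiently introduced. Following 24 h treatment, RNA was processed to labelled, digested cDNA fragments read by capillary electrophoresis; fitting was bidirectional versus DMSO.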

Experiment [19] has as its target human RAR-related Orphan Receptor gamma (RORg), RORC (gene 6097) (UniProt P51449). Briefly: ATG_RORg_TRANS: Attagene TRANS-FACTORIAL HepG2 Assay for human RAR-related Orphan Receptor gamma (RORg) (AID 2283011; active = hit-call score of the fitted dose curve at least 0.9, where 1 is the maximum). In short, it runs like this: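 Reporter transcripts from a transfected RORg-GAL4 chimera in HepG2 cells were quantified 24 h after dosing by RT-PCR, 6-FAM labelling, HpaI digestion and capillary electrophoresis; increases over DMSO baseline were fitted.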

In experiment [20] the target is human Retinoic Acid Receptor beta (RARb), RARB (gene 5915) (UniProt P10826). Briefly: ATG_RARb_TRANS: Attagene TRANS-FACTORIAL HepG2 Assay for human Retinoic Acid Receptor beta (AID 2283004; active = hit-call score of the fitted dose curve at least 0.9, where 1 is the maximum). The gist of the method: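 Induction of reporter mRNA from a chimeric RARb-Gal4 construct was measured by RT-PCR, FAM labelling, HpaI digestion and capillary electrophoresis. Measurements followed 24 h compound treatment of transiently transfected human HepG2 liver cells, with DMSO as baseline.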

Molecules are shown by their SMILES. Records with an inconclusive call do not appear. The source made the active and inactive calls. Rule for the calls, unless noted: active = hit-call score of the fitted dose curve at least 0.9, where 1 is the maximum; inactive = score below 0.9.

human Peroxisome Proliferator-activated Receptor delta (PPARd), PPARD (gene 5467), sequence (Q03181 whole entry, looked up, the tested form may be a part): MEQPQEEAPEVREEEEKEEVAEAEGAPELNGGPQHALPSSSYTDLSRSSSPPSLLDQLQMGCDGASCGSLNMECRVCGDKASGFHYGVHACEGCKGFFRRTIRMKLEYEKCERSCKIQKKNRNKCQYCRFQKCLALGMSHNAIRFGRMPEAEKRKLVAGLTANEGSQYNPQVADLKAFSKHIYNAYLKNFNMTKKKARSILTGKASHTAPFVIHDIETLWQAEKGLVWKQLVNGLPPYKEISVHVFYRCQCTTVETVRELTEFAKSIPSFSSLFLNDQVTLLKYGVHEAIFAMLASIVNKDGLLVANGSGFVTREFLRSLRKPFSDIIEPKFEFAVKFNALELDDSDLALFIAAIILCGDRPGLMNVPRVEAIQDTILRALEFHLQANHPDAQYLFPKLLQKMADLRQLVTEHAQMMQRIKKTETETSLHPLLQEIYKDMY
Peroxisome proliferator-activated receptor gamma (Homo sapiens), sequence (P37231 whole entry, looked up, the tested form may be a part): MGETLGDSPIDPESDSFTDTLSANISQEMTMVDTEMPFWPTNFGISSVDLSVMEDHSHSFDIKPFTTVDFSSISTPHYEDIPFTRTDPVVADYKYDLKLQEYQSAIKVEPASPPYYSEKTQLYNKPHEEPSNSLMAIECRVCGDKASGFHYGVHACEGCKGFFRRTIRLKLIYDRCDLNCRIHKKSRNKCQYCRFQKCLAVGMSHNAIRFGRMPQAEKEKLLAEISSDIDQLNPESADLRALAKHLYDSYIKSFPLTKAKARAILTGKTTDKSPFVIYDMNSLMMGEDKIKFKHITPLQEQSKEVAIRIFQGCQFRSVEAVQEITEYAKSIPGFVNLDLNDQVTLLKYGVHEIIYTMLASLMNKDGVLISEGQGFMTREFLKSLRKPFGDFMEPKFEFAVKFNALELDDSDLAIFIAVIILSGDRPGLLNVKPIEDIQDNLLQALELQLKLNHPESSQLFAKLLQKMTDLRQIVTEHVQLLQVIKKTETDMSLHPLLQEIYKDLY
human RAR-related Orphan Receptor beta (RORb), RORB (gene 6096), sequence (Q92753 whole entry, looked up, the tested form may be a part): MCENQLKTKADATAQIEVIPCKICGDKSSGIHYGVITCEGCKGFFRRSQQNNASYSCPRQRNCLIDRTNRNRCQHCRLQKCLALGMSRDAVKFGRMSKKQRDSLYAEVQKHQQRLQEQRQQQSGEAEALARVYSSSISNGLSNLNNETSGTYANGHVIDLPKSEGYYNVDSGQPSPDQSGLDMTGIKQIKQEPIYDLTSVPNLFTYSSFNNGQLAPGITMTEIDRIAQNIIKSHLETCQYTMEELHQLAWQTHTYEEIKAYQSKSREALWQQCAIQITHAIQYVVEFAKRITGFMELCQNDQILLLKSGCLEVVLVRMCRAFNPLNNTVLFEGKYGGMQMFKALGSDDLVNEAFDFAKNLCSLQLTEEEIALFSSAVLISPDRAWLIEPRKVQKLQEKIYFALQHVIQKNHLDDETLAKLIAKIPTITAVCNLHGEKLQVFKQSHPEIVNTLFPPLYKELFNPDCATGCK
human Retinoic Acid Receptor gamma (RARg), RARG (gene 5916), sequence (P13631 whole entry, looked up, the tested form may be a part): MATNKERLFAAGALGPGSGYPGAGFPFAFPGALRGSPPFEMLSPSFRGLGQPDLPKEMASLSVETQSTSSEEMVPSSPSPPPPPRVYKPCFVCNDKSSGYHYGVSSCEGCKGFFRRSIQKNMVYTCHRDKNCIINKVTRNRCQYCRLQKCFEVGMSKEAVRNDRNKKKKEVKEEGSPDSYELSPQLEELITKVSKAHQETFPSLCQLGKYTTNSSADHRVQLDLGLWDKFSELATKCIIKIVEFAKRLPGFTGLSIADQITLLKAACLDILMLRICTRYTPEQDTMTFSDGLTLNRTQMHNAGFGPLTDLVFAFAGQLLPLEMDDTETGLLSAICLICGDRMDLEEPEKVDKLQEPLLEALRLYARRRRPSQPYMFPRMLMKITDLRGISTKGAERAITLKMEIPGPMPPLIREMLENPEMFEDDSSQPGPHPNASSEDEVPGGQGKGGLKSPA
Myc proto-oncogene protein (Homo sapiens), sequence (P01106 whole entry, looked up): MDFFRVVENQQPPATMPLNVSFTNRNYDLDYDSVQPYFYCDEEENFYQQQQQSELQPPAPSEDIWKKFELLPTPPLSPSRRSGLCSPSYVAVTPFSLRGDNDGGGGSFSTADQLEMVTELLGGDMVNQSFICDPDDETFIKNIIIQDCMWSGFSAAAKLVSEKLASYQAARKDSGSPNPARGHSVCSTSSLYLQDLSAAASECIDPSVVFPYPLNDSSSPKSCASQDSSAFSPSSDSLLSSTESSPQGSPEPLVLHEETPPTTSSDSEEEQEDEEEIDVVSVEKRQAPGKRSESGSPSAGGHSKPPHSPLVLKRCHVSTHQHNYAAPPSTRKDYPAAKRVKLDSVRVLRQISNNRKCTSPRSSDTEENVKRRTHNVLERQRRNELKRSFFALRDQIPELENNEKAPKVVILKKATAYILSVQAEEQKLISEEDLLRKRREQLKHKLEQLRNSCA
Cellular tumor antigen p53 (Homo sapiens), sequence (P04637 whole entry, looked up, the tested form may be a part): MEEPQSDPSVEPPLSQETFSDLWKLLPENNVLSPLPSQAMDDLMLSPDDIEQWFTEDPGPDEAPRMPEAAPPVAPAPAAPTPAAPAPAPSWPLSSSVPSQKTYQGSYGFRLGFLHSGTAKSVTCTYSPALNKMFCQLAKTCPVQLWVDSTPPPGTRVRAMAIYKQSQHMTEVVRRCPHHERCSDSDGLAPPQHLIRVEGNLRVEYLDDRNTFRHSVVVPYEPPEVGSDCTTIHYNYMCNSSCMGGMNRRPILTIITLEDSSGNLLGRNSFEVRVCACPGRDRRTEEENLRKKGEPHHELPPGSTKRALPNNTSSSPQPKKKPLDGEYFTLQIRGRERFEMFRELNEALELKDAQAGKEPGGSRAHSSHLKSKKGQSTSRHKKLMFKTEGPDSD
Nuclear receptor subfamily 1 group I member 2 (Homo sapiens), sequence (O75469 whole entry, looked up, the tested form may be a part): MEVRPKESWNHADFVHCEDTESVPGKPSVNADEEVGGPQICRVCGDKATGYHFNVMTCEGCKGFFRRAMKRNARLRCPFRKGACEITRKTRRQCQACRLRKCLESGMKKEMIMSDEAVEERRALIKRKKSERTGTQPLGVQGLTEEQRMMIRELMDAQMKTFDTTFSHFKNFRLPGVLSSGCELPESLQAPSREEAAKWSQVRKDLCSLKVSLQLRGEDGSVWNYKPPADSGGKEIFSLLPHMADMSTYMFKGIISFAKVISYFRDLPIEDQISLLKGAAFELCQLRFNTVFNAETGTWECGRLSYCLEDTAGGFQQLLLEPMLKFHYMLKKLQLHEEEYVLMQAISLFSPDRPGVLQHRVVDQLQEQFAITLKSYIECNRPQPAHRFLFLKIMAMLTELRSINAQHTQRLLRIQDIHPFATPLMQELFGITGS
Retinoic acid receptor alpha (Homo sapiens), sequence (P10276 whole entry, looked up, the tested form may be a part): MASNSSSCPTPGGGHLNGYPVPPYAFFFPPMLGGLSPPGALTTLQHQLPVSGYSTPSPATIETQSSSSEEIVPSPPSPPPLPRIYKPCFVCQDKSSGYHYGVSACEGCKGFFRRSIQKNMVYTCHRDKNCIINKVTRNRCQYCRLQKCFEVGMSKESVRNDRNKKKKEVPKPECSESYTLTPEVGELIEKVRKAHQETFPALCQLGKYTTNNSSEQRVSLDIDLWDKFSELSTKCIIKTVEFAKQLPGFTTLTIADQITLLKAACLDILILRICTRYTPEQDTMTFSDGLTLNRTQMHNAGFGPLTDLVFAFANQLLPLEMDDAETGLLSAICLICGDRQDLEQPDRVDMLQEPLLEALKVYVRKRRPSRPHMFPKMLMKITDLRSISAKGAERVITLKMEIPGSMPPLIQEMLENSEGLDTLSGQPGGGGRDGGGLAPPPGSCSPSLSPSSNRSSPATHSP
human Peroxisome Proliferator-activated Receptor alpha (PPARa), PPARA (gene 5465), sequence (Q07869 whole entry, looked up, the tested form may be a part): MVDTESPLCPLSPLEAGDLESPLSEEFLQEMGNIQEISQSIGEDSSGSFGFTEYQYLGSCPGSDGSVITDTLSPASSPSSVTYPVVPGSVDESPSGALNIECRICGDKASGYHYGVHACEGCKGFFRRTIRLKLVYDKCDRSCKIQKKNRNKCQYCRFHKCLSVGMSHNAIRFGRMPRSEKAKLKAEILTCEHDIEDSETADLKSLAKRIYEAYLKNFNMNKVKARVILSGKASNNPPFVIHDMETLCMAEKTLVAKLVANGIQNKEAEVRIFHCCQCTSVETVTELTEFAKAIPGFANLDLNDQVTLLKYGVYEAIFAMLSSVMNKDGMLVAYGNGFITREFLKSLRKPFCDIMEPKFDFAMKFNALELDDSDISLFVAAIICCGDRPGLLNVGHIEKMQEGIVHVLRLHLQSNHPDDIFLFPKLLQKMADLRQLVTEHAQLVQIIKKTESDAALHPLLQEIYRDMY
human Retinoic Acid Receptor beta (RARb), RARB (gene 5915), sequence (P10826 whole entry, looked up, the tested form may be a part): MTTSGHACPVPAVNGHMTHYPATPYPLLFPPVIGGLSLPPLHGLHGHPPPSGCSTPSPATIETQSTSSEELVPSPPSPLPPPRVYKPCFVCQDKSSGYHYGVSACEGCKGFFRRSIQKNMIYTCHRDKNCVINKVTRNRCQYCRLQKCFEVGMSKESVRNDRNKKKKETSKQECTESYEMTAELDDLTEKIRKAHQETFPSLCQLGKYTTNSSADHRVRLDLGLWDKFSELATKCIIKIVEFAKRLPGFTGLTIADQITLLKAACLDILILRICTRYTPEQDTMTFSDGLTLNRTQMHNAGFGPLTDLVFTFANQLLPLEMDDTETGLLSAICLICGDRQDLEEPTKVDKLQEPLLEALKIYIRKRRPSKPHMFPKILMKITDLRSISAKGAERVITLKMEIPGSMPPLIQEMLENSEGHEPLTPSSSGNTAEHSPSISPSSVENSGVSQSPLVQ

`CC(C)(N=C=O)c1cccc(C(C)(C)N=C=O)c1`: the outcome in experiment [1], in [2], in experiment [4], in [5], in experiment [6] and in [7] was inactive. For the same compound, the result in experiment [8], in experiment [9], in experiment [10] and in [12] was inactive. The AC50 is 13 µM (active) in experiment [3] and 11.3 µM (active) in experiment [11].
Regarding `CCCCCCC(C)(C)S`, the compound was classed as inactive in [1], in [2], in experiment [13], in [14], in experiment [15] and in experiment [16]. The result in experiment [11] and in [17] was inactive.
`CC(C)C[C@H](NC(=O)OCC1c2ccccc2-c2ccccc21)C(=O)O`: the compound was classed as inactive in experiment [1], in experiment [2], in [18] and in experiment [12]. Also, the AC50 in [3] is 31.1 µM (active); in experiment [14], 40 µM (active); in experiment [16], 23.1 µM (active); in [11], 12.5 µM (active).
Take `CC(=O)c1ccccn1`: the call in [1], in experiment [2], in [13], in experiment [18] and in experiment [19] was inactive.
For `C[N+](C)(C)CCCCCC[N+](C)(C)C`, the compound was called inactive in [1], in experiment [2], in experiment [3], in experiment [18], in experiment [8] and in [20]. In addition, the result in experiment [16] and in experiment [11] was inactive.
Regarding `c1ccc(CN(Cc2ccccc2)Cc2ccccc2)cc1`, the call in [1], in [2], in experiment [13] and in experiment [17] was inactive.
Consider `O=C(c1ccccc1)C(O)c1ccccc1` (stereo not given), for which the result in experiment [1], in experiment [2], in [3], in experiment [8], in experiment [15] and in experiment [16] was inactive. Moreover, the outcome in [11] and in experiment [12] was inactive.
As for `CC(=O)NCCO`, the compound was called inactive in experiment [1], in experiment [2], in experiment [3], in [18], in experiment [11] and in experiment [17]. Also, in experiment [12], the outcome was inactive.

Broadly, the AC50 is the concentration at which the activity in the assay is half-maximal.
